From PubChem
Rows were chosen to be rich in hits. Some 7.7% of all compounds tested hit in one or more screens of this group.
Sm TGR inh: inhibitors of Schistosoma mansoni thioredoxin glutathione reductase; 360,000 tested, 3% active; Q962Y6; purified TGR, DTNB reduction, TNB absorbance 405 nm; AID 485364; Potency, µM (top dose mostly 114 µM), without a hit: top-dose activity change, negative = inhibition, usual class: inhibitors; further: potency means the concentration at half of the fitted maximal effect; nearly all actives have a fitted effect of over 60% in size
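TGR 20 nM + NADPH 100 uM (dispensed conc.), cpd preinc 15 min RT; start with NADPH (500 uM addition) then DTNB (15 mM addition). Kinetic TNB absorbance, 405 nm filter. Four-parameter Hill fit across titration.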
RE007 growth inh: less growth of the S. pombe RE007 Vpr strain; 360,000 tested, 0.21% active; S. pombe RE007 Vpr strain, BacTiter-Glo ATP luminescence, 24 h; Potency, µM (doses to about 92.2 µM), for inactives: top-dose activity change, negative = less growth, hits mostly inhibitors; active means well fitted falling curve with a large enough effect; inconclusive means small, poorly fitted or top-dose-only effect; inactive means no such curve, though single readings can be large or run the other way; further: potency means the concentration at half of the fitted maximal effect; nearly all actives have a fitted effect of over 50% in size
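Fission yeast RE007 carrying one integrated HIV-1 vpr copy, seeded at OD 0.01 in PMG+AL medium with 23 nL pinned compound. Grown 24 h at 30 degrees; viability read by BacTiter-Glo luminescence after 5 min.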
TbPYK inhibitor: T. brucei pyruvate kinase inhibition | Potency, µM (highest dose often 76.8 µM), for the others: at the highest dose activity, negative = inhibition, actives largely listed as inhibitors | TbPYK enzyme, Kinase-Glo Plus ATP luminescence, 45 min | 410,000 tested, 0.12% active; further: potency means the concentration at half of the fitted maximal effect; nearly all actives have a fitted effect of over 50% in size
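Quantitative HTS: titrated library compounds versus trypanosomal pyruvate kinase in TEA buffer (pH 7.2) containing KCl, MgCl2, BSA and Tween-20. Reactions were initiated with ADP, 130 uM final. Kinase-Glo Plus luminescence was read after 45 min at RT.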
FMDV antiviral: foot and mouth disease virus antiviral activity | Potency, µM (highest dose often 57.9 µM), for the others: at the highest dose activity change, negative = inhibition, hits mostly inhibitors | 410,000 tested, 1.2% active | FMDV antiviral cell-based qHTS; calls by dose curve; tested in HEK293T cells; further: read-out not given here; potency means the concentration at half of the fitted maximal effect; nearly all actives have a fitted effect of over 45% in size
HCMV antiviral: blocks human cytomegalovirus replication. HFF cells, HCMV-luciferase reporter, 72 h; hits give low values. activity change, negative = inhibition, % at 57.5 µM. 410,000 tested, 4.5% active. AID 1259415; in the data active means activity change below about -60%; inconclusive means no clear call, values can overlap the other calls; inactive means above about -39%
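Inhibition of viral replication was scored as loss of reporter luminescence in HFFs infected with HCMV-luciferase (MOI 1 PFU/cell) for 72 h; compounds tested at 2 doses, normalized to buffer and Salinomycin controls.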
FBPA Giardia inh: blocks Giardia fructose-bisphosphate aldolase activity; AID 2451; A8B2U2; purified Giardia FBPA; 290,000 tested, 0.71% active; Potency, µM (highest dose often 59.6 µM), inactives show at the highest dose activity, negative = inhibition, usual class: inhibitors; further: potency means the concentration at half of the fitted maximal effect; nearly all actives have a fitted effect of over 55% in size
Target sequence (A8B2U2 whole entry, looked up): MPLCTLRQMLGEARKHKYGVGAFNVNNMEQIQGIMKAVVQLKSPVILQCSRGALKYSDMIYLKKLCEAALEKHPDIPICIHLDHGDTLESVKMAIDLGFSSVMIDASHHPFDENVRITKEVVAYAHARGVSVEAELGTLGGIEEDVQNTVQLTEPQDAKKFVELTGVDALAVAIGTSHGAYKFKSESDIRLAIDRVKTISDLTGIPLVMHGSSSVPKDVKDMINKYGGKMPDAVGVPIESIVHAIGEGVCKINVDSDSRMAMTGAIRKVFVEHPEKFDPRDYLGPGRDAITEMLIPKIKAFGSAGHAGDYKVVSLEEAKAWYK
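40 nM FBPA preincubated 10 min at RT with compound (up to 57.5 uM final), then substrate plus GAPDH/TPI/NAD/arsenate coupling and diaphorase/resazurin added. Fluorescence read after 20 min at RT, 525/598 nm.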
* = called active by the depositor; u = inconclusive; x = no result given; + = active, no number; ! = not active in a repeat; [ ] = dose if it differs, or a comment. Unless noted, the call rests on the fitted dose curve; in most records, active means well fitted curve in the direction sought with a large enough effect; inconclusive means small, poorly fitted or top-dose-only effect, or another doubt; inactive means no such curve, though single readings can be large; an effect the other way counts as inactive or inconclusive. On the % scale 0 is the no-effect control and ±100 the full control effect.

SMILES	Sm TGR inh	RE007 growth inh	TbPYK inhibitor	FMDV antiviral	HCMV antiviral	FBPA Giardia inh
Cc1ccc(-c2nnc(Nc3ccc(O)cc3)c3ccccc23)cc1S(=O)(=O)NC(C)(C)CO	-20%	x	-1%	33%	u	x
CC(=O)OC1CC[C@@]2(C)C(=CC[C@H]3[C@@H]4CC[C@H](C(C)=O)[C@@]4(C)CC[C@@H]32)C1 (stereo not given in full)	x	x	x	x	x	2%
CCOc1ccc(CN2C(=O)C(=O)c3cccc(C)c32)cc1OC	0%	x	-11%	-17%	u	x
CCn1c(SCC(=O)N2CCCCC2C)nnc1-c1ccco1 (stereo not given)	45µM*	-12%	-4%	15%	0	5%
O=[N+]([O-])c1ccc(Sc2ccccc2Cl)nc1	u	-12%	4%	-22%	-27	-2%
CCCCN(CCCC)c1ncnc2nc[nH]c12	x	-6%	-16%	u	-91*	1%
O=[N+]([O-])/C(=C\Nc1ccccc1)S(=O)(=O)c1ccccc1	40µM*	34%	-4%	-4%	46	-13%
COc1ccc(C(C)=O)cc1CSc1nnc(C)s1	45µM*	1%	1%	6%	5	8%
O=C(Nc1ccccc1N1CCCC1)c1ccc([N+](=O)[O-])o1	-33%	-23%	0%	0%	-71*	x
CCC(C)Sc1cc(-c2nc3ccccn3c2NC2CCCCC2)ccc1OC (stereo not given)	7%	u	-11%	u	-88*!	x
CCOc1ccccc1-n1nnnc1SCC(=O)NC(=O)Cc1ccccc1	20µM*	13%	-1%	-24%	-13	x
Cc1cc(C)c(NC(=O)COC(=O)Cn2nc(-c3ccccc3)oc2=O)c(C)c1	x	6%	1%	-2%	101	x
CCN(C)Cc1c(C(=O)N2CCc3ccccc3C2)nc2ccc(Cl)cn12	35µM*	4%	-7%	-15%	2	1%
COc1ccc(C(=O)Nc2ccccc2)cc1S(=O)(=O)NCc1ccco1	45µM*	-2%	-6%	14%	2	5%
CC1CCC/C(=C\c2ccc(O)cc2)C1=O (stereo not given)	x	u	2%	81%	-35	x
CCC(=O)Nc1ccc(C)cc1-c1nc2ccccc2n(CC(=O)Nc2ccccc2Cl)c1=O	-9%	x	2%	u	10	x
O=C(O)C1=C[C@@H](c2ccc3c(c2)OCO3)C[C@@H](OCCCCO)O1	45µM*	19%	-7%	-12%	18	-15%
Cc1ccc(NC(=O)c2cccc(S(=O)(=O)N3CCN(c4ccccc4)CC3)c2)nc1	5%	-5%	3%	-25%	-85*	x
CC(OC(=O)c1cccs1)C(=O)NC1CCCCC1C (stereo not given)	-12%	-15%	10%	-4%	-19	x
Cc1nc(C(C)NC2CCN(c3cccc(NC(=O)c4ccncc4)c3)CC2)cs1 (stereo not given)	x	x	x	11%	x	x
COc1ccc(OCC(=O)Nc2ccc3c(c2)nc(CCN2CCCCC2)n3C)cc1	4%	3%	5%	4%	u	-26%
Cc1cccc(Cn2nnc3c2C(=O)c2ccccc2C3=O)c1	-21%	-11%[3.69 µM]	x	u	-100*	u
Cc1cccc(NC(=O)CSc2nncn2C)c1	0%	x	2%	1%	6	x
Oc1c(Cl)cccc1Cc1cc(Cl)cc(Cl)c1O	x	35µM*	-8%	u	u	x
CCN(CC)CCN(C(=O)c1ccco1)c1nc2c(C)c(C)ccc2s1	-3%	x	-3%	-22%	u	x
SMILES	Sm TGR inh	RE007 growth inh	TbPYK inhibitor	FMDV antiviral	HCMV antiviral	FBPA Giardia inh
COc1ccc(C(=O)NCC(c2ccc(N(C)C)cc2)N2CCc3ccccc32)cc1OC (stereo not given)	-2%	x	-12%	-18%	u	x
Cc1ccc(N2CC(C(=O)NCc3ccc(C)n3C)CC2=O)cc1 (stereo not given)	40µM*	11%	1%	11%	-27	u
CCCNC(=O)CCc1c(C)nc2nc(CNC(=O)c3ccccc3)nn2c1C	1%	x	3%	13%	2	x
CCc1nc(Cl)c(C#N)c2c1CCCC2	-3%	-6%	0%	-20%	-88*	8%
C(=C\c1ccccc1)/C=N/N1CCN(c2ccccn2)CC1	-7%	-13%	-8%	28%	78	5%
COc1ccc(Nc2nc(NC(C)(C)C)nc(N3CCCC3)n2)c(OC)c1	8%	-2%	-1%	u	-89*	-8%
COC(=O)[C@]12CCCCC=C1N(Cc1ccccc1)C(=O)[C@H](CC(=O)NCc1cccc3ccccc13)C2	x	-7%	-7%	-17%	1	x
Cc1ccc(N2C(=O)C3ON(c4ccccc4)C(c4ccncc4)C3C2=O)cc1 (stereo not given)	16µM*	0%	-8%	50%	24	19%
COc1cc(-c2cc(-c3ccccc3)nc(SCC(=O)Nc3nccs3)c2C#N)cc(OC)c1OC	35%	3%	0%	-2%	16	x
C[C@]12CCC(=O)C[C@@H]1CC[C@@H]1[C@@H]2CC[C@]2(C)[C@@H](C(=O)COC(=O)CCC(=O)O)CC[C@@H]12	0%	2%	3%	-15%	-61*!	-1%
O=C1COc2ccc(C(=O)COC(=O)c3ccco3)cc2N1	-28%	-13%	3%	6%	-31	0%
CCOc1cccc(C(=O)N(Cc2ccc(C(C)C)cc2)C2CCS(=O)(=O)C2)c1 (stereo not given)	1%	x	-8%	-10%	18	x
C=CCN(c1ccccc1)S(=O)(=O)c1cccc(C(=O)Nc2ccncc2)c1	0%	-13%	1%	22µM*	-75*	x
COc1ccccc1N1CCN(S(=O)(=O)c2c(C)nc3sccn3c2=O)CC1	8%	x	1%	-1%	-2	x
C/C(=N\Nc1ccc(F)cc1F)c1ccccc1O	-13%	40%	-3%	44%	-69*	-5%
CCOC(=O)c1c(C)oc2ncnc(N3CCN(c4cccc(Cl)c4)CC3)c12	10%	x	1%	28µM*	-26	x
CCN(Cc1cc(OC)c(OC)c(OC)c1)S(=O)(=O)c1ccccc1Br	x	x	x	x	-6	x
COc1ccc(COC(=O)N/N=C2/C[C@@H](O)[C@@H](O)[C@@H]3[C@@H]4C(=O)N(C[C@@H]5CCCO5)C(=O)[C@H]4CC[C@H]23)cc1	x	x	x	x	x	-3%[12.9 µM]
O=C(c1ccnc(-n2cnnn2)c1)N1CCOc2ccc(C(O)CCc3ccccc3)cc2C1 (stereo not given)	x	x	x	15%	x	x
Cc1ccc[n+](CC(=O)c2ccc(-c3ccccc3)cc2)c1	-6%	-12%	-14%	-20%	-68*	2%
Cc1cc(C)n(-c2ccc(C(=O)Nc3ccc(S(=O)(=O)NCc4ccco4)cc3)cc2)n1	-33%	16%	2%	u	-96*	-3%
